# IL-1B inflam inh – blocks inflammasome-driven IL-1 beta release; THP-1 LPS/ATP IL-1B secretion, AlphaLISA, 16 h; hits give low values; activity change, % at 57.5 µM; actives 4.7% (n = 360,000); in the data active means activity change below about -50%; inconclusive means mostly about -30% to -49%
#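 THP-1 cells pretreated 1 hr with compounds (up to 57.5 uM final), then stimulated with LPS (250 ng/mL final) plus ATP (1.25 mM final); secreted IL-1B measured by AlphaLISA after 16 hr, decreased signal indicating inhibition.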
# TDP1 cell CPT – DT40-hTDP1 cell growth loss with CPT; Potency, µM (series often up to 46.2 µM), without a hit: at the top dose activity change, negative = growth inhibition, usual class: inhibitors; chicken DT40 Tdp1-/-;hTDP1 cells + 20 nM CPT, ATP luminescence, 48 h; actives 12% (n = 420,000); AID 686979; further: potency means the concentration at half of the fitted maximal effect; nearly all actives have a fitted effect of over 55% in size
#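 Cell growth measured by CellTiter-Glo luminescence after a minimum 48 h, 37 C compound exposure with 20 nM CPT in Tdp1-knockout DT40 cells stably expressing hTDP1, seeded 400/well; qHTS titration format.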
# Six1-Eya2 blk – Six1/Eya2 interaction inhibition; Q15475+O00167; AlphaScreen GST-Six1/His-Eya2 binding, biochemical; hits give low values; activity change, % (concentration not given with the values); actives 0.56% (n = 360,000); in the data active means activity change below about -65%; inconclusive means mostly about -30% to -63%
#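 Homogeneous AlphaScreen proximity assay pairing GST-Six1 with His-tagged Eya2 (added as 5X mix: 250 nM and 500 nM) in 50 mM Tris pH 8.0, 300 mM NaCl, 1 mM TCEP. Glutathione donor and nickel acceptor beads; 1 h, 37 °C, dark.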
# TDP1 cell noCPT – qHTS for Inhibitors of human tyrosyl-DNA phosphodiesterase 1 (TDP1): qHTS in cells in absence of CPT; DT40 Tdp1-/- hTDP1 cells, no CPT, ATP luminescence, 48 h; Potency, µM (series often up to 46.2 µM), for inactives: at the top dose activity change, negative = growth inhibition, hits mostly inhibitors; actives 15% (n = 420,000); AID 686978, 2013; further: potency means the concentration at half of the fitted maximal effect; nearly all actives have a fitted effect of over 55% in size
#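 Compound effects on proliferation are scored in DT40 Tdp1-/-;hTDP1 cells in the absence of CPT. ATP levels (CellTiter-Glo luminescence) are recorded after a ≥48 hr, 37 °C incubation.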
# TDP1 block – inhibitors of human tyrosyl-DNA phosphodiesterase TDP1. recombinant TDP1, AlphaScreen DNA substrate cleavage. Q9NUW8. actives 0.28% (n = 350,000). Potency, µM (titrated, usually from 130 µM), inactives show at the top dose activity change, negative = inhibition, usual class: inhibitors. AID 485290; further: potency means the concentration at half of the fitted maximal effect; nearly all actives have a fitted effect of over 40% in size
# Target sequence (Q9NUW8 whole entry, looked up): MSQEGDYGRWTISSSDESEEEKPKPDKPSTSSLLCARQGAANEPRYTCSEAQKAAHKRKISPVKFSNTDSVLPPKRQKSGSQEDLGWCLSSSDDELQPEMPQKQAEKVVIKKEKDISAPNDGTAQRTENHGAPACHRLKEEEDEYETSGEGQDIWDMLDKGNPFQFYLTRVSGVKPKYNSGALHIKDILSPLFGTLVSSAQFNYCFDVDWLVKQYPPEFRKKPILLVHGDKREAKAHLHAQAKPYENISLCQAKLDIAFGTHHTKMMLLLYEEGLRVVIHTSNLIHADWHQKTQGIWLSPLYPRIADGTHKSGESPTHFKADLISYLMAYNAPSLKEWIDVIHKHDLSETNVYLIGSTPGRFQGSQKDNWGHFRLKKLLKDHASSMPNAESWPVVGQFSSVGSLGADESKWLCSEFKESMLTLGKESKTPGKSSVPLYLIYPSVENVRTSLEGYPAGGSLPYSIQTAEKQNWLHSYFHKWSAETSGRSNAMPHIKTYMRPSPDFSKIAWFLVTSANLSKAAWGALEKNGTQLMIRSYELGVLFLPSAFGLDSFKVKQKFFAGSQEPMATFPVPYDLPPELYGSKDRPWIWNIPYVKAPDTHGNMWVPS
#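 Here, a 5' biotin and 3' phosphotyrosine-FITC DNA oligonucleotide reports Tdp1 activity: intact substrate bridges AlphaScreen beads, while cleavage leaves a 3' phosphate and drops signal. All incubations at room temperature.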
# CtBP-E1A blk – CtBP/E1A binding inhibition. actives 0.49% (n = 340,000). AID 651724. activity change, % (no concentration beside the values). AlphaScreen GST-E1A/His-CtBP binding, 1536-well; hits give low values; in the data active means activity change below about -65%; inconclusive means mostly about -30% to -63%
#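 GST-E1A and His-tagged CtBP (125 nM each as 5X stock) were preincubated with pin-transferred compound for 2 h at 37 °C in the dark, then glutathione donor and nickel acceptor beads were added for 1 h before AlphaScreen reading.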
# Starred values were filed as active, the others as inactive; u = inconclusive; x = no result shown. Shown are actives, neighbours in structure and some others; about 18% of the full set was active somewhere. Unless noted, the call rests on the fitted dose curve; in most records, active means well fitted curve in the direction sought with a large enough effect; inconclusive means small, poorly fitted or top-dose-only effect, or another doubt; inactive means no such curve, though single readings can be large; an effect the other way counts as inactive or inconclusive. On the % scale 0 is the no-effect control and ±100 the full control effect.
SMILES,IL-1B inflam inh,TDP1 cell CPT,Six1-Eya2 blk,TDP1 cell noCPT,TDP1 block,CtBP-E1A blk
CCCC(=O)Nc1ccc2c(c1)nc(CN1CCN(C(=O)OCC)CC1)n2C(C)C,x,0.65µM*,x,0.065µM*,2%,x
COc1ccc(C=O)cc1COc1ccc(Cl)cc1[N+](=O)[O-],12,u,-6,21µM*,0%,-12
CCc1cc(-c2cnnn2Cc2ccccc2)ccc1-c1cn(CC(C)C)nn1,u,u,-4,10µM*,x,0
O=C(/C=C/c1cccnc1)c1ccc(F)c(F)c1,-75*,u,6,16µM*,4%,-1
O=C(CSc1nc2ccccc2n1Cc1cccc(F)c1)NCc1ccccc1,x,u,x,u,6%,x
CCC(C)c1ccc(-c2cc(C(=O)OCC(=O)Nc3cc(C)on3)c3ccccc3n2)cc1 (stereo unspecified),12,u,2,16µM*,6%,2
Cc1cc(CNC(=O)c2cnn(-c3ncc4c(n3)-c3ccccc3CC4)c2C2CC2)on1,x,16µM*,x,u,x,x
COc1ccc(CN2CCC(Cc3ccccc3)CC2)c(C)c1C,-78*,u,0,u,x,5
COc1ccc(C(CNC(=O)C2CC(=O)N(Cc3ccccc3)C2)N2CCCC2)cc1 (stereo unspecified),-12,-9%,-2,5%,3%,x
CCCCCCCC(=O)OCC(COC(=O)CCCCCCC)OC(=O)CCCCCCC,4,-26%,5,9%,-1%,-2
Cc1cc(C(=O)N/N=C/C=C/c2ccccc2[N+](=O)[O-])c(C)o1,-24,-5%,0,-29%,-3%,7
C[C@]12C(=O)N(c3ccc(Cl)cc3)C(=O)N1[C@H]1c3ccccc3OC[C@@H]1[C@H]2c1ccccc1,-6,u,-12,u,x,x
CN(C(=O)c1ccc(NC(=O)Cc2cccc(NC(=O)C3CCN(C(=O)C4CCC4)CC3)c2)cc1)C1CC1,18,1%,3,-4%,x,0
COc1ccc2c(c1)C1=NN(/C(C)=C/C(C)=O)C(c3ccc(F)cc3)C1CC2 (stereo unspecified),-10,u,7,u,0%,11
O=C(C1=C(O)C(=O)N(Cc2cccnc2)C1c1ccccn1)c1cccs1 (stereo unspecified),8,-13%,-3,8%,0%,-14
CCCCOc1ccc(S(=O)(=O)NCc2csc(C)n2)cc1,u,13µM*,4,23µM*,6%,4
CCOc1cccc2sc(N(CCN(C)C)C(=O)/C=C/c3cccs3)nc12,-103*,7.3µM*,-3,23µM*,8%,-1
COc1ccc(S(=O)(=O)N2CCCC2c2cccs2)cc1 (stereo unspecified),0,5.8µM*,1,8.2µM*,0%,9
CC(OC(=O)CSc1ccc([N+](=O)[O-])cc1)C(=O)NCc1ccccc1 (stereo unspecified),-22,21µM*,10,16µM*,5%,0
N#C/C(=C\c1coc2ccccc2c1=O)C(N)=S,4,u,-7,15µM*,12%,-13
Cc1ccc(OCCN2CCN(CC(O)Cn3c4ccccc4c4ccccc43)CC2)cc1 (stereo unspecified),x,x,x,x,9%,x
CCCCN1c2ccccc2N(CCCO)c2cc(C)nnc21,-5,-12%,3,-17%,0%,2
CCOCCCNC(=O)C1CCCN(S(=O)(=O)c2cccc3nsnc23)C1 (stereo unspecified),13,13%,1,-17%,11%,0
CCOc1ccccc1C(=O)Nc1c(C(=O)Nc2ccc(F)cc2)oc2ccccc12,x,4.1µM*,x,2.3µM*,9%,x

# Assay outcomes (PubChem BioAssay)
